This is a sample that favours compounds with a hit; in the whole collection about 2.2% have one here.
PLC-gamma1 inh: PLC-gamma1 (human) inhibition, primary screen; P19174; purified PLC-gamma1, fluorogenic substrate, fluorescence; inhibition, % at 12.2 µM; actives 0.84% (n = 370,000); AID 720700; in the data active = inhibition above about 9.5%
FAS TE block: FAS thioesterase (human) inhibition; inhibition, % at 15 µM; P49327; AID 602261; actives 0.67% (n = 360,000); recombinant FAS-TE, OMFH fluorogenic substrate, fluorescence endpoint;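 active = compounds whose normalised, plate-corrected inhibition of enzyme fluorescence in the single-dose primary screen is 50% or more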;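 note: 0% = DMSO with enzyme and 100% = substrate without enzyme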
Target sequence (P49327 whole entry, looked up): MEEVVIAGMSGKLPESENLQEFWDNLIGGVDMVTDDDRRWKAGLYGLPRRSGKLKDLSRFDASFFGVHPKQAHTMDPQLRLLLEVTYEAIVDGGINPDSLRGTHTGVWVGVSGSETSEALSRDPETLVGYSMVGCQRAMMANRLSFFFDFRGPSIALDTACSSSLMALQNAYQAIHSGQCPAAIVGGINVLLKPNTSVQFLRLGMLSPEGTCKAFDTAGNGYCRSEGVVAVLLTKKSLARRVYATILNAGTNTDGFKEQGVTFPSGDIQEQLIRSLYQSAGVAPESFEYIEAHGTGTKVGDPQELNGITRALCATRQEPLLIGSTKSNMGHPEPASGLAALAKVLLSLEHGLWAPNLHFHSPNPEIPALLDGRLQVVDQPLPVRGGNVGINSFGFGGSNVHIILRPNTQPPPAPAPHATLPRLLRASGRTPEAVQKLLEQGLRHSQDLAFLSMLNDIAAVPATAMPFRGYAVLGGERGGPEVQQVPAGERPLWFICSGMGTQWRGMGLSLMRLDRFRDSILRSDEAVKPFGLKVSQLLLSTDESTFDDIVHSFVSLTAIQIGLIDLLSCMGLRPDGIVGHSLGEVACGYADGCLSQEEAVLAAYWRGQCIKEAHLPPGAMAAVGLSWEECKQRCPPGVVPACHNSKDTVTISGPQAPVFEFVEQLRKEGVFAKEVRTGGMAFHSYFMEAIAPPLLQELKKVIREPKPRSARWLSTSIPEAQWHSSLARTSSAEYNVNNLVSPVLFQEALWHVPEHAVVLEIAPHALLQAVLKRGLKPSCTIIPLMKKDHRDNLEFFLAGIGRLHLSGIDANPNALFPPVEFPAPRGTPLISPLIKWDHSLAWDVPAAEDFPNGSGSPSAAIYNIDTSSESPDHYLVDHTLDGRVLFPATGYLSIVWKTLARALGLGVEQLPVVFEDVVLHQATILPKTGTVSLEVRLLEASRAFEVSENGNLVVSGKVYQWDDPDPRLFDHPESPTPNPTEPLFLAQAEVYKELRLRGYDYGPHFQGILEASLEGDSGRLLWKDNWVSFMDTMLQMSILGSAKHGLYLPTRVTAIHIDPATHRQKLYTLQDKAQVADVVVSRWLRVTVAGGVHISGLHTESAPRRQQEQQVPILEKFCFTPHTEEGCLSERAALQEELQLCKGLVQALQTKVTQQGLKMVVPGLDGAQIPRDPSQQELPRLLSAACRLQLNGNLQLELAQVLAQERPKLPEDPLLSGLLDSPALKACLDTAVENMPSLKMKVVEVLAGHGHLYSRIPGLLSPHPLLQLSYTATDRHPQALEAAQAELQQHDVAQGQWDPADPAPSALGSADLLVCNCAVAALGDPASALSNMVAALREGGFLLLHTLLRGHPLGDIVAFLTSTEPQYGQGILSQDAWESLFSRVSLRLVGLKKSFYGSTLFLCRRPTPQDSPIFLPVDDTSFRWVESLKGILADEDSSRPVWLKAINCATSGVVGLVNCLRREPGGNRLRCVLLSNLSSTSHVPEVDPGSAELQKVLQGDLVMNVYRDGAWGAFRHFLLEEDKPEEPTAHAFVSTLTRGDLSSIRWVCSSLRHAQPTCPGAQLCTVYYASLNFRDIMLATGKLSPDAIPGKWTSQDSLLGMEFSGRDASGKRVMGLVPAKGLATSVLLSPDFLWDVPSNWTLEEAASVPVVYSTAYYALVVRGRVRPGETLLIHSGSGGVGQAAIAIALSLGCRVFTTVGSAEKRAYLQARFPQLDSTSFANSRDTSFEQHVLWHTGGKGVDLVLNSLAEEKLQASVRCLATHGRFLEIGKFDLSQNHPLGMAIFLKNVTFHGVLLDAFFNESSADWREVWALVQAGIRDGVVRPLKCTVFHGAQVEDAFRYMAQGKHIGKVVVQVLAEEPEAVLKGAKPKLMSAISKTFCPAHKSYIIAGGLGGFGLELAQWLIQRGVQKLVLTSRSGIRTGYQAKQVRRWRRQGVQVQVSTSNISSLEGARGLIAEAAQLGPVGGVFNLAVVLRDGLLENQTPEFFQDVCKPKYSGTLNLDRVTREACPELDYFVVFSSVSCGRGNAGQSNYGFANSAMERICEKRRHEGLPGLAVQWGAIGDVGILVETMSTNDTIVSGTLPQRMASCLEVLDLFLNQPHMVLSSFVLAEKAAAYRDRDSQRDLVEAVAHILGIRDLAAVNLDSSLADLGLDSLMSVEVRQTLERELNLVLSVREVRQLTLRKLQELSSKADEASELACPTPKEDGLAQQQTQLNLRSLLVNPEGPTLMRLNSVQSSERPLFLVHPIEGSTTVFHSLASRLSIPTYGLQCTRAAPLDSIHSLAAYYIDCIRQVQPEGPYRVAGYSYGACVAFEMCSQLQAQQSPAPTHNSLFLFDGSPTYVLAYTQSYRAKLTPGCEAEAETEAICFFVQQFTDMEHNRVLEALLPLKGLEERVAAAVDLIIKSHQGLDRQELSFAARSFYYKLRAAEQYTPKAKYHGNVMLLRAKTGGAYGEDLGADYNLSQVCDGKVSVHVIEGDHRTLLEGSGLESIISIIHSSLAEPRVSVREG
PLCb3 inh: blocks human PLC-beta3 enzyme activity | Q01970 | Purified PLC-beta3, fluorogenic substrate, fluorescence | inhibition, % at 12.2 µM | actives 0.18% (n = 370,000) | AID 720704;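 note: 0% = median of compound wells on plate and 100% = full blocker control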
Cardio protect: myocardial damage modulation in H9c2 cells | H9c2 cardiomyocytes, H2O2 injury protection, ATPLite, 2 h | protection from H2O2 cell death, % at 20 µM | actives 0.63% (n = 360,000) | AID 588492;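 active = compounds giving at least 50% protection of heart cells from peroxide-induced death in the single-dose screen, raw or plate-pattern-corrected value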;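 note: 0% = DMSO wells with peroxide and 100% = DMSO wells without peroxide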
PLCgamma1 ctr: counter-screen for PLC-beta3 inhibitors: inhibitors of human PLC-gamma1 | shares compounds with PLC-gamma1 inh | purified PLC-gamma1, fluorogenic substrate, fluorescence | inhibition, % at 12.3 µM | actives 3.1% (n = 3,300); in the data active = inhibition above about 9.5%
PLCb3 confirm: human PLC-beta3 inhibition, confirmation; purified PLC-beta3, fluorogenic substrate fluorescence; inhibition, % at 12.3 µM; shares compounds with PLC-gamma1 inh; actives 1% (n = 3,300)
The depositor's hits bear a star. Cut-off read from the data, not from the text of the source, unless noted: active = inhibition above about 11%; inactive = the rest.

Results for COc1cccc(NC(=O)C(Sc2nnc(Nc3ccccc3C)s2)c2ccccc2)c1 (stereo unspecified) ?
PLC-gamma1 inh: 10.0*; FAS TE block: 21; PLCb3 inh: 4; Cardio protect: -4; PLCgamma1 ctr: 8; PLCb3 confirm: 1

How did CN(C(=O)c1ccccc1)C1c2c(ccc3ccccc23)OCC1CO (stereo unspecified) do in these assays?
PLC-gamma1 inh: 10*; FAS TE block: 20; PLCb3 inh: 4; Cardio protect: -6; PLCgamma1 ctr: 8; PLCb3 confirm: 11*

How did CCC(=O)N1CCc2cc(S(=O)(=O)CCC(=O)NCCc3ccc(S(N)(=O)=O)cc3)ccc21 do in these assays?
PLC-gamma1 inh: 10*; FAS TE block: -4; PLCb3 inh: -2; Cardio protect: 2; PLCgamma1 ctr: -1; PLCb3 confirm: -2

Results for CC(C)CN(C(=O)CSc1nnc(C2CC2)n1-c1ccccc1)C1CCS(=O)(=O)C1 (stereo unspecified) ?
PLC-gamma1 inh: 1; FAS TE block: -1; PLCb3 inh: -3; Cardio protect: 3

Results for CCOc1ccc(N2C(=O)CC(S/C(N)=N/N=C/c3cccs3)C2=O)cc1 (stereo unspecified) ?
PLC-gamma1 inh: 10*; FAS TE block: 1; PLCb3 inh: 5; Cardio protect: -4; PLCgamma1 ctr: 3; PLCb3 confirm: 6

How did CCN(CC)CC(O)Cn1c2ccccc2c2ccccc21 (stereo unspecified) do in these assays?
PLC-gamma1 inh: 12*; FAS TE block: -8; PLCb3 inh: 7; Cardio protect: 12; PLCgamma1 ctr: -9; PLCb3 confirm: -4

How did O=C(Nc1ccc(F)c(Cl)c1)c1cc(C2CCCN(S(=O)(=O)c3cccc4cccnc34)C2)on1 (stereo unspecified) do in these assays?
PLC-gamma1 inh: 1; FAS TE block: 29; PLCb3 inh: 11*; Cardio protect: 4; PLCgamma1 ctr: -9; PLCb3 confirm: -5

What do the screens show for `CC1CC(C)CN(C(=O)Cn2c(=O)n(CCCC(=O)NCc3ccco3)c(=O)c3sccc32)C1` (stereo unspecified)?
PLC-gamma1 inh: 0; FAS TE block: -4; PLCb3 inh: -2; Cardio protect: 3

What do the screens show for `COC(=O)[C@@]12CCCCC3=C1N(CCC3)C(=O)[C@H]2CC(=O)N1CCCCC1`?
PLC-gamma1 inh: 3; PLCb3 inh: 1

Results for CCCCNC(=O)O[C@H]1CC[C@@]23CCCN2C(=O)CCC[C@H]3[C@H]1CCC ?
PLC-gamma1 inh: 8; PLCb3 inh: 3

How did Cc1ccc(NS(=O)(=O)c2ccc3c(c2)CCN3C(=O)CCC(=O)O)cc1Cl do in these assays?
PLC-gamma1 inh: 2; FAS TE block: -3; PLCb3 inh: -6; Cardio protect: 3

What do the screens show for `Cc1n[nH]c(C)c1NC(=O)CN1CCN(S(=O)(=O)c2ccc(C(F)(F)F)cc2)CC1`?
PLC-gamma1 inh: 10*; FAS TE block: -3; PLCb3 inh: -4; Cardio protect: 0; PLCgamma1 ctr: 5; PLCb3 confirm: -1

How did O=C(Nc1ccccc1N1CCOCC1)c1cc(-c2ccncc2)nc2ccccc12 do in these assays?
PLC-gamma1 inh: -1; FAS TE block: 3; PLCb3 inh: -7; Cardio protect: 40

What do the screens show for `Cc1ccc[n+](/C(=C\C(=C=[N-])C#N)C(=O)c2ccc(Cl)cc2)c1`?
PLC-gamma1 inh: 9.7*; FAS TE block: -4; PLCb3 inh: 6; Cardio protect: -1; PLCgamma1 ctr: 2; PLCb3 confirm: 6

How did CCCCN(C(=O)COc1ccc(C)cc1OC)c1c(N)n(CCC)c(=O)[nH]c1=O do in these assays?
PLC-gamma1 inh: 12*; FAS TE block: -4; PLCb3 inh: -5; Cardio protect: -5; PLCgamma1 ctr: -3; PLCb3 confirm: -1

How did Cc1ccc(NC(=S)NCc2ccccc2)cc1S(=O)(=O)N1CCCCC1 do in these assays?
PLC-gamma1 inh: 14*; FAS TE block: 21; PLCb3 inh: 9; Cardio protect: -14; PLCgamma1 ctr: 5; PLCb3 confirm: 8

Results for Clc1ccc(CN2CCN(N=Cc3cccc(OCc4ccccc4)c3)CC2)cc1 ?
PLC-gamma1 inh: 2; PLCb3 inh: 3

What do the screens show for `COc1ccc(S(=O)(=O)N2CCN(CC(=O)Nc3c(C)n[nH]c3C)CC2)cc1OC`?
PLC-gamma1 inh: 0; FAS TE block: -8; PLCb3 inh: 6; Cardio protect: -4

How did COC(=O)[C@]12C[C@H](CC(=O)N3CCOCC3)C(=O)N(Cc3ccccc3)C1=C[C@H](COCc1ccccc1)O[C@@H]2C do in these assays?
PLC-gamma1 inh: 2; PLCb3 inh: 6

What do the screens show for `CC(C)OC(=O)CSc1nnc(CNc2cccc(Cl)c2)n1C`?
PLC-gamma1 inh: 10*; FAS TE block: -6; PLCb3 inh: 3; Cardio protect: -1; PLCgamma1 ctr: -7; PLCb3 confirm: -3

What do the screens show for `CSc1nc(=O)n(CCC#N)nc1SC`?
PLC-gamma1 inh: 1; FAS TE block: 0; PLCb3 inh: 12*; Cardio protect: 27; PLCgamma1 ctr: 1; PLCb3 confirm: 4

How did c1csc(CNCCN2CCOCC2)c1 do in these assays?
PLC-gamma1 inh: 12*; FAS TE block: -6; PLCb3 inh: 1; Cardio protect: 12; PLCgamma1 ctr: -6; PLCb3 confirm: -3

How did CC(=O)N(C)c1ccc(N=Nc2ccc3ncccc3c2)cc1 do in these assays?
PLC-gamma1 inh: 12*; FAS TE block: -7; PLCb3 inh: 10; Cardio protect: -21; PLCgamma1 ctr: 6; PLCb3 confirm: 6

Results for O=C(NCC1CCCO1)C(c1cccnc1)N(C(=O)Cc1cccs1)c1cccnc1 (stereo unspecified) ?
PLC-gamma1 inh: 11*; FAS TE block: -9; PLCb3 inh: 13*; Cardio protect: 4; PLCgamma1 ctr: -9; PLCb3 confirm: -4

Results for Cc1ccc(C2(C)NC(=O)N(CC(=O)Nc3cc(S(=O)(=O)N4CCOCC4)ccc3C)C2=O)cc1 (stereo unspecified) ?
PLC-gamma1 inh: 10*; FAS TE block: -8; PLCb3 inh: 9; Cardio protect: -2; PLCgamma1 ctr: -3; PLCb3 confirm: 2

Results for O=C(Cc1cccs1)Nc1ccc(F)c(S(=O)(=O)N2CCOCC2)c1 ?
PLC-gamma1 inh: 9.9*; FAS TE block: -4; PLCb3 inh: 1; Cardio protect: 2; PLCgamma1 ctr: -5; PLCb3 confirm: -1

What do the screens show for `CC1=C(C(=O)N2CCCCCC2)CC(CC(=O)NCCCCc2ccccc2)C(=O)N1CCC1=CCCCC1` (stereo unspecified)?
PLC-gamma1 inh: 3; FAS TE block: 32; PLCb3 inh: 3

What do the screens show for `Cc1ccc(-c2nnn(CC(=O)N3CCCCC3)n2)c(-n2cnnn2)c1`?
PLC-gamma1 inh: 8; FAS TE block: -6; PLCb3 inh: 12*; Cardio protect: 2; PLCgamma1 ctr: -3; PLCb3 confirm: 1

Results for CS(=O)(=O)N1CCN(C(=O)c2ccc(F)cc2)CC1 ?
PLC-gamma1 inh: 12*; FAS TE block: -3; PLCb3 inh: 1; Cardio protect: 0; PLCgamma1 ctr: -2; PLCb3 confirm: 0
